Source: PubChem (Columbia University Molecular Screening Center)
E-sel TNF inh: blocks E-selectin expression induced by TNF alpha; HUVEC TNFa-induced E-selectin immunofluorescence, high content; inhibition, % at 2 µM; 120,000 tested, 0.71% active; AID 1246;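 active means inhibition above the batch mean plus 3 SD, and confirmed as a hit on visual image review, cut at about 43% in these data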;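 further: 0% = TNF-stimulated DMSO wells and 100% = unstimulated control wells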
HUVEC tox TNFa: HUVEC cytotoxicity counter-screen, TNF alpha stimulated | HUVEC TNFalpha-stimulated, Hoechst cell count, imaging | cell count reduction, % at 2 µM | 93,000 tested, 0.17% active | AID 848;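 active means cell count reduction exceeding the screen mean by over 5 SD, scaled to untreated wells per plate, cut at about 78% in these data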;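 further: cells counted after 24 h of TNF alpha exposure following the 1 h pretreatment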
VCAM1 TNFa inh: reduces TNF alpha induced VCAM1 expression in HUVEC | HUVEC TNFa-induced VCAM-1 immunofluorescence, high-content imaging | inhibition, % at 2 µM | 95,000 tested, 0.48% active | AID 802;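 active means inhibition above the batch mean plus 3 SD, with images confirmed as a hit by eye, cut at about 37% in these data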;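 further: 0% = TNF-stimulated DMSO wells and 100% = unstimulated control wells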
cytoskel mod: alters cytoskeleton assembly in HUVEC cells | inhibition, % at 2 µM | 91,000 tested, 0.18% active | HUVEC TNFa F-actin phalloidin imaging, high content | AID 836;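 active means inhibition above the batch mean plus 3 SD and confirmed as a hit by visual image inspection, cut at about 30% in these data, passing the limit was not always enough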
* hit, by the source's call; ? = inconclusive; . = not tested or not shown. The list is not random: actives were taken first. Their share in the collection is about 1.2%.

SMILES	E-sel TNF inh	HUVEC tox TNFa	VCAM1 TNFa inh	cytoskel mod
O=S(=O)(C/C(=C/CO)S(=O)(=O)c1ccccc1)c1ccccc1	100*	30	86*	-2
Cc1cc(NC(=O)CSc2n[nH]c(N)n2)no1	67*	.	.	.
O=C(O)CCC(=O)Nc1ccc(Br)c(Cl)c1	75*	-5	19	0
COc1ccccc1C(=O)Nc1ccc2c(c1)nc(CN1CCN(C(C)=O)CC1)n2C	21	-10	90*	6
Cc1nc(S(=O)(=O)N(C)Cc2ccccc2)c(C#N)c(C)c1Cl	-7	92*	78*	-48
CCn1c(CNc2ccc(Cl)cc2)nnc1SCc1ccc(Cl)cc1	17	21	12	-2
O=C(/C(=C/c1ccc(Cl)cc1)c1nc2ccccc2[nH]1)c1cccs1	-14	-6	52*	12
CCOC(=O)CCCn1nc(C)n2c(cc3sccc32)c1=O	8	-13	-19	8
Cc1cc2nc3c(nc2cc1C)C1(C(=O)O)CCC3(C)C1(C)C (stereo unspecified)	23	1	21	10
Cc1onc(-c2c(Cl)cccc2Cl)c1C(=O)NCc1ccccn1	-34	.	.	.
CC(C)(C)SCCNC(=O)CN(c1ccc(F)cc1)S(C)(=O)=O	.	79*	90*	-36
O=C(c1ccco1)N1c2ccccc2Sc2ccccc21	-2	4	0	-4
CCOC(=O)c1cc2sccc2n1CC(=O)N1c2ccccc2CC1C (stereo unspecified)	.	-1	-12	17
Cc1ccc(CSc2ncccc2C(=O)O)cc1	5	-24	-2	4
COc1cc(/C=N/Nc2nn3cnnc3c3ccccc23)ccc1O	.	-20	0	18
N=c1nc(N)nc2n1NC(c1ccc(F)cc1)=CS2	15	-2	55*	-16
Cc1ccc(/C=N/N2CCN(c3ccccn3)CC2)cc1	-14	.	.	.
CC(=O)c1ccc(OCCCC(=O)NC2=NCCS2)cc1	-11	-21	-6	-3
COc1ccc(C(=O)c2ccc(N(C)C)cc2)c2ccccc12	-4	54	60*	27
COc1cc(/C=N/NC(=O)c2cnn3c(C)cc(-c4ccccc4)nc23)ccc1O	-2	-26	21	17
CCCOc1ccc(N2C(=O)CC(SCCN)C2=O)cc1 (stereo unspecified)	2	-20	23	-6
O=S(=O)(c1cccc(-n2cnnn2)c1)N1CCOCC1	.	100*	?	?
COc1nc(N)c(S(=O)(=O)c2ccc(C)cc2)cc1C#N	17	-2	-2	-44
Cc1cc(=O)[nH]c(SCC(=O)NCc2ccco2)n1	100*	19	10	31
Cc1cccc(C(=O)N/N=C/c2ccc(OC3CSC3)cc2)c1	-26	-10	5	-3
SMILES	E-sel TNF inh	HUVEC tox TNFa	VCAM1 TNFa inh	cytoskel mod
Cc1nc2ccccc2n1-c1nc(-c2ccco2)cc(C(F)(F)F)n1	100*	.	.	.
Cc1ccc(C2(C)NC(=O)N(CC(=O)NCc3cccs3)C2=O)cc1 (stereo unspecified)	-5	.	.	.
O=C(O)c1ccc(NCc2ccncc2)cc1	.	84*	-16	-1
Cc1ccc(OCc2ccc(C(=O)N3CCOCC3)cc2)cc1C	3	-30	5	16
CCc1nnc(NC(=O)C2CCC2)s1	0	-2	3	-6
COc1ccc(Br)cc1CN(C)CC(=O)Nc1cc(Cl)ccc1Cl	89*	.	.	.
O=C(OCC1CC(c2ccccn2)=NO1)c1ccc(Br)cc1 (stereo unspecified)	96*	.	.	.
COc1ccc(Cn2c(CCC(=O)Nc3ccc(C)cc3)nc3cccnc32)cc1	1	-15	24	1
Cn1c(=O)c2c(nc(SCC(=O)NC34CC5CC(CC(C5)C3)C4)n2C)n(C)c1=O	68*	14	1	-16
CN1C(=O)S/C(=C/c2ccccc2OCc2ccc(C(=O)O)cc2)C1=O	-13	.	.	.
Cc1nc(=O)c(-c2ccccc2)c(C)n1-c1ccc(S(N)(=O)=O)cc1	100*	-24	12	-9
Cc1ccc(C(=O)CSc2nsc(C)c2C#N)cc1	22	-10	1	74*
COc1ccc(-c2nnc(SCC(=O)N3CCOCC3)o2)cc1OC	96*	.	.	.
CCCNC(=O)c1cc(SC)ccc1Cl	6	-41	6	7
O=C(Oc1ccc2c(-c3ccccc3)cc(=O)oc2c1)c1cccs1	5	.	.	.
CCN1c2ccccc2-c2nc3ccccc3n2C1c1cccnc1 (stereo unspecified)	100*	-14	-24	8
CC(=O)CSc1nsc(SCC(C)=O)c1C#N	-32	-25	21	1
COc1cc(-c2nc(S(=O)(=O)c3ccc(C)cc3)c(N3CCOCC3)o2)cc(OC)c1OC	-5	-6	11	10
C=CCn1c(SCc2ccc(C(=O)OC)cc2)nnc1-c1sc(N)nc1C	4	.	.	.
Cc1ccc(S(=O)(=O)N(C)CCCC(=O)Nc2cc(C)ccc2C)cc1	97*	.	.	.
CC(C)Cc1nc(S(=O)(=O)c2ccc(Cl)cc2)c(N2CCOCC2)o1	-7	2	11	-20
Cc1ccc(/C=C/C(=O)C2C(=O)c3ccccc3C2=O)cc1	66*	-5	19	19
O=C(Oc1csc(=S)n1C(=O)c1ccccc1)c1ccccc1	-2	86*	98*	-71
Cn1c(C(=O)N2CCN(C3CCCCC3)CC2)cc2c(=O)n(C)c3ccccc3c21	13	-31	-2	15
O=C(O)c1ccccc1C(=O)N1CCN(c2cccc(Cl)c2)CC1	11	-21	7	10
SMILES	E-sel TNF inh	HUVEC tox TNFa	VCAM1 TNFa inh	cytoskel mod
CC(C)C(=O)Nc1nc(-c2ccccc2)ns1	16	.	26	4
COc1ccc(-c2ccc(C(=S)N3CCN(C(C)=O)CC3)o2)cc1	64*	10	-10	-5
Cc1cc(S(=O)(=O)N2CCN(c3ccccc3O)CC2)c(C)s1	57*	-13	15	6
O=C(CN1CCN(S(=O)(=O)c2ccc(Br)cc2)CC1)N/N=C/c1ccc(Cl)c([N+](=O)[O-])c1	29	.	.	.
O=C(O)/C=C/c1ccc2ccccc2n1	85*	-6	3	-5
CCOC(=O)c1cc2c(ccn2C)n1Cc1ccccc1C	38	-3	6	63*
CCC(C)C1C(C#N)=C(N)Oc2n[nH]c(-c3ccccc3)c21 (stereo unspecified)	6	29	56*	-11
Cc1ccc(C(=O)N2CCN=C2SCc2ccc([N+](=O)[O-])cc2)cc1	-6	.	.	.
CCc1ccc(NC(=O)C(=O)NCCN2CCN(C(=O)c3ccco3)CC2)cc1	-25	-33	16	4
Cc1cc(C(=O)Nc2cccc3ncccc23)no1	16	.	.	0
Cc1cc(=O)oc2cc(OCC(=O)OCC(=O)NCc3ccc4c(c3)OCO4)ccc12	71*	-7	-9	8
Cc1cc(C)cc(NC(=S)NC2CC3CCCC(C2)N3C2CC2)c1 (stereo unspecified)	100*	.	.	.
CCOC(=O)C1CCN(Cc2ccccc2C)CC1	8	-40	-11	30*
Cc1ccc(CSc2nc3ccccc3cc2C=O)cc1	-16	56	95*	-31
